# Source: PubChem BioAssay (NCI)
# Compounds without any hit were thinned out: in the full panel of roughly 83,000, 20% have a hit.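 For each line, cells grew in 96-well plates with the test compound present at a single concentration for 48 hours.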 The source made the active and inactive calls.
# System: SK-OV-3 ovarian
# Assay: NCI-60 one-dose screen, 48 h (100 = growth as untreated, 0 = no growth, -100 = all killed)
# Conditions: 10 µM
# Protocol: Growth inhibition of the SK-OV-3 human tumor cell line is measured as a screen for anti-cancer activity. Cells are grown in 96 well plates and exposed to the test compound for 48 hours. Compounds are tested at a single concentration, which is 10^-5 M for most compounds. The reported endpoint is percent growth (GI% or GIPRCNT), where numbers from 0 - 100% represent growth inhibition, and numbers from -100% - 0 represent cell death. For example, a value of 40 represents 60% growth inhibition. A value of 0 means no net growth occurred over the course of the experiment. A value of -40 indicates 40% of cells at the beginning of the experiment died by the end of the experiment. A value of -100 means all cells are dead at the end of the experiment.
# NCI-60 Human Tumor Cell Lines Screen was performed using the standard one-dose NCI protocol, which is described in more detail at https://dtp.cancer.gov/discovery_development/nci-60/default.htm.
# Compounds with GIPRCNT values below 10 were considered active. Activity score was based on GIPRCNT using the following formula: […]
# Score is 0 for GIPRCNT values of 100 or above, 50 for GIPRCNT values of 0, and 100 for GIPRCNT values of -100.
row,SMILES,growth
1,COc1cc(OC)c(S(=O)(=O)N(CCCl)CCCl)cc1C(=O)/C=C/c1cc(OC)c(OC)c(OC)c1,9.62% (active)
2,COc1cc(OC)c(S(=O)(=O)N(CCCl)CCCl)cc1C(=O)/C=C/c1ccc(C)cc1,74.5% (inactive)
3,CC1=C(CCC=NNC(N)=O)C2=C(C)C3(CC3)[C@@](C)(O)C(=O)C2=C1,-72.1% (active)
4,C=CC[Se]C(=O)c1cncc(C(=O)[Se]CC=C)c1,-92.2% (active)
5,CC[C@]12C=CCN3CC[C@@]4(c5ccc(OC)cc5N(C)[C@H]4[C@@](O)(C(=O)OC)[C@@H]1OC(=O)CCC[P+](c1ccc(F)cc1)(c1ccc(F)cc1)c1ccc(F)cc1)[C@@H]32,54.7% (inactive)
6,C[C@H]1[C@H](OC(=O)CCC(=O)N(CCCc2cn(-c3ccc(CN4CCOCC4)cc3)nn2)CCNc2ccnc3cc(Cl)ccc23)O[C@@H]2OC3(C)CC[C@H]4[C@H](C)CC[C@@H]1[C@@]24OO3,74.2% (inactive)
7,O=C(NC([Se])=NC1CCCCC1)c1ccc2c(c1)OCO2,8.53% (active)
8,CC12OOC(C)(OO1)C2CCC(=O)NCCCNc1ccnc2cc(Cl)ccc12 (stereo not given),103% (inactive)
9,C[C@H]1[C@@H](Oc2ccc(-c3cn(-c4ccnc5cc(Cl)ccc45)nn3)cc2)O[C@@H]2OC3(C)CC[C@H]4[C@H](C)CC[C@@H]1[C@@]24OO3,52.3% (inactive)
10,COc1cc2cc(C(=O)N3C[C@@H](CCl)c4c3cc(OC(=O)N3CCN(C)[C@@H]5CSSC[C@@H]53)c3ccccc43)[nH]c2c(OC)c1OC,-6.59% (active)
11,O=C(/C=C/c1ccc(Br)cc1)c1nc2ccccc2n1Cc1ccc(Br)cc1,79.1% (inactive)
12,COc1cc2cc(C(=O)N3C[C@@H](CCl)c4c3cc(OC(=O)N3CCN(C)[C@@H]5CSSC[C@H]53)c3ccccc43)[nH]c2c(OC)c1OC,-26.3% (active)
13,COc1cc2cc(C(=O)N3C[C@@H](CCl)c4c3cc(OC(=O)N3CCN(C(=O)CCC(=O)N5CCN(C)CC5)[C@@H]5CSSC[C@@H]53)c3ccccc43)[nH]c2c(OC)c1OC,3.05% (active)
14,CC[C@@]12CC(C(=O)OC)=C3Nc4cc5c(cc4[C@@]34CCN(C[C@H]3O[C@H]31)[C@@H]24)[C@@H]1[C@H](O5)[C@@H](O)[C@@]2(CC)CC(C(=O)OC)=C3Nc4cc(OC)ccc4[C@@]34CCN1[C@@H]24,14.4% (inactive)
15,CCOP(=O)(OCC)C(NC(C)=O)C(=O)SCCN (stereo not given),117% (inactive)
16,CC1=C2C(=C[C@@](C)(COP(=O)(Oc3ccccc3)Oc3ccccc3)[C@@H]2O)C(=O)[C@@](C)(O)C12CC2,-79.5% (active)
17,COC(=O)CCn1c(-c2ccc(-n3cc(-c4ccc(O[C@H]5O[C@@H]6OC7(C)CC[C@H]8[C@H](C)CC[C@@H]([C@H]5C)[C@@]68OO7)cc4)nn3)cc2)nc2ccccc21,33.1% (inactive)
18,CC(C)N=C([Se])NC(=O)c1cccs1,-17.3% (active)
19,C[C@H]1[C@H](OC(=O)CCC(=O)Nc2cnccn2)O[C@@H]2OC3(C)CC[C@H]4[C@H](C)CC[C@@H]1[C@@]24OO3,77.4% (inactive)
20,COC(=O)C[C@](O)(CCC(C)C)C(=O)O[C@H]1C(OC)=C[C@@]23CCCN2CCc2cc4c(cc2[C@@H]13)OCO4,-8.41% (active)

row,SMILES,growth
1,O=C(/C=C/c1ccco1)c1nc2ccccc2n1Cc1ccc(F)cc1,85.5% (inactive)
2,CC(C)C[C@H](NC(=O)CNC(=O)C[C@H]1O[C@@H]2OC3(C)CC[C@H]4[C@H](C)CC[C@@H]([C@H]1C)[C@@]24OO3)B(O)O,41.6% (inactive)
3,O=C(/C=C/c1ccc(F)cc1)c1nc2ccccc2n1Cc1ccc(F)cc1,70.4% (inactive)
4,O=C(/C=C/c1cccc(Br)c1)c1nc2ccccc2n1Cc1ccc(F)cc1,81.2% (inactive)
5,Cc1ccc2[nH]c(=S)n(-c3ccc(F)cc3)c(=O)c2c1,122% (inactive)
6,CC[C@]12C=CCN3CC[C@@]4(c5ccc(OC)cc5N(C)[C@H]4[C@@](O)(C(=O)OC)[C@@H]1OC(=O)CCC[P+](c1ccc(C)cc1)(c1ccc(C)cc1)c1ccc(C)cc1)[C@@H]32,-81% (active)
7,CCC[Se]C(=O)c1ccc(C(=O)[Se]CCC)s1,-31.1% (active)
8,CC1=C(C=O)C2=C(C)C3(CC3)[C@@](C)(O)C(=O)C2=C1,-3.31% (active)
9,CC(C)N=C([Se])NC(=O)c1ccccc1,-57.2% (active)
10,CC12OOC(C)(OO1)C2CCC(=O)OCCNc1ccnc2cc(Cl)ccc12 (stereo not given),95.9% (inactive)
11,C=CC[Se]C(=O)c1ccc(C(=O)[Se]CC=C)s1,-95.2% (active)
12,C#CCCCN(CCNc1ccnc2cc(Cl)ccc12)C(=O)CCC(=O)O[C@@H]1O[C@@H]2OC3(C)CC[C@H]4[C@H](C)CC[C@@H]([C@H]1C)[C@@]24OO3,79.3% (inactive)
13,O=C(/C=C/c1ccco1)c1nc2ccccc2n1Cc1ccc(Br)cc1,103% (inactive)
14,CC1=C(CCC=O)C2=C(C)C3(CC3)[C@@](C)(O)C(=O)C2=C1,-62% (active)
15,COc1ccc2cc([C@H](C)C(=O)[Se]CCC#N)ccc2c1,-70.6% (active)
16,COC(=O)C[C@](O)(CCCC(C)C)C(=O)O[C@H]1C(OC)=C[C@@]23CCCN2CCc2cc4c(cc2[C@@H]13)OCO4,0.521% (active)
17,COP(=O)(CC(F)(F)C(F)(F)F)OC,118% (inactive)
18,CC1=C(COCCOC(=O)c2ccc(S(=O)(=O)F)cc2)C2=C(C)C3(CC3)[C@@](C)(O)C(=O)C2=C1,-5.65% (active)
19,CC(=O)Oc1ccccc1C(=O)NC([Se])=NC1CCCCC1,-41.7% (active)
20,COC(=O)C[C@](O)(CCC(C)C)C(=O)O[C@@H]1C(OC)=C[C@]23CCCN2CCc2cc4c(cc2[C@H]13)OCO4,-25.6% (active)
